Data as given in PubChem BioAssay (NCATS).
Records with an inconclusive call do not appear. Activity calls are given as the source filed them. Unless noted, calls come from the whole dose curve; as a rule, active = well fitted curve in the direction sought with a large enough effect; inconclusive = small, poorly fitted or top-dose-only effect, or another doubt; inactive = no such curve, though single readings can be large; an effect the other way counts as inactive or inconclusive.

How the values were obtained:
[1] = system: Zika virus NS2B-NS3 protease; assay: Primary screen GU AMC qHTS for Zika virus inhibitors (AID 1347154);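 note: 0% = no-inhibitor control and -100% = no-enzyme control; nearly all actives have a fitted effect of over 70% in size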
In short: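 Unlinked Zika NS2B hydrophilic domain/NS3 protease domain noncovalent complex (25 nM final) in 10 mM Tris-HCl pH 8.0, 0.01% Tween 20, with AMC peptide substrate. Fluorescence (ex 340, em 450 nm) change over 15 min, room temperature; percent inhibition fitted to 4-parameter Hill equation.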

[2] = Primary qHTS for small molecule stabilizers of the endoplasmic reticulum resident proteome: Secreted ER Calcium Modulated Protein (SERCaMP) assay (AID 1508630); note: % is set by controls: 0 for no effect and ±100 for the full control effect
In short: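 GLuc-SERCaMP-expressing SH-SY5Y cells, pretreated 16 h with compound, are challenged with thapsigargin to empty ER calcium stores; after 4 h, coelenterazine is added directly to the medium and luminescence is imaged.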

[3] = AP1 Signaling Pathway (AID 357; active = well fitted curve in either direction with a large enough effect, not every such curve was filed as active;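 note: ME-180 reporter cells stimulated with EGF at its EC50 level; % is set by controls: 0 for no effect and ±100 for the full control effect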); details: ME-180 AP-1-bla reporter, EGF-induced, beta-lactamase ratio, 5 h; at 38 µM (top of the series)
In short: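 Cells are seeded overnight, exposed to compound titrations and an EC50 level of EGF for 5 hours at 37 °C, then loaded with CCF4 dye for 2.5 hours. Beta-lactamase activity under the AP-1 element is read as a blue/green ratio.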

[4] = NFAT Signaling Pathway (AID 444; active = well fitted curve in either direction with a large enough effect, not every such curve was filed as active;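 note: carbachol stimulus at about its EC50 of 1 µM final; % is set by controls: 0 for no effect and ±100 for the full control effect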); details: Jurkat NFAT-bla M1, carbachol, beta-lactamase ratio, 5 h; at 38 µM (top of the series)
In short: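 Jurkat cells carrying an NFAT-driven β-lactamase reporter and co-transfected muscarinic M1 receptor were treated with compound plus carbachol (1 uM final, an EC50 level) for 5 h at 37 °C. CCF4 loading followed for 1 h at RT; 460/530 nm ratio gave %activity.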

[5] = Stat Signaling Pathway (AID 446; active = well fitted curve in either direction with a large enough effect, not every such curve was filed as active;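 note: ME-180 cervical cancer cells given 40 pM IL-6 alongside compound; SIE-controlled beta-lactamase reporter measured as 460/530 nm FRET emission ratio; % is set by controls: 0 for no effect and ±100 for the full control effect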); details: ME-180 SIE beta-lactamase reporter, IL-6 stimulated, 5 h; at 38 µM (top of the series)
In short: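 Screening format detects activators and inhibitors alike: ME-180 SIE-bla cells stimulated at 40 pM IL-6 for 5 hrs with compound, then dual-emission beta-lactamase read at 405 nm excitation.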

[6] = target: Glucocorticoid receptor (Homo sapiens) (UniProt P04150); assay: GR-GFP Redistribution (AID 450;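 active = compounds whose dose series gives a full or clear partial fitted curve of increased nuclear translocation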; note: potency is the fitted concentration of half-maximal effect); details: U2OS GR-GFP nuclear translocation, laser cytometry, 2 h
[7] = target: Mitogen-activated protein kinase 10 (Mus musculus) (UniProt Q61831); assay: JNK3 AlphaScreen Assay (AID 530; active = well fitted curve in either direction with a large enough effect, not every such curve was filed as active)
In short: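 Inhibitors reduce antibody binding to phosphorylated biotin-cJun, lowering AlphaScreen luminescence. Lysates from HepG2 cells pre-activated by IL-1beta plus TNF-alpha supplied JNK3; compounds were titrated.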

[8] = target: 3',5'-cyclic-AMP phosphodiesterase 4B (Homo sapiens) (UniProt Q07343); assay: qHTS Assay for Inhibitors of PDE-IV (AID 607; active = well fitted activation curve with a large enough effect in the main read-out, with a control signal flat, not every such curve was filed as active; note: % of control where 0% means no effect)
In short: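 The readout is membrane depolarisation from a cAMP-sensing CNG channel, detected with a potential dye at ex 535/em 590. Cells were HEK293-derived (endogenous PDE-IV) at 1000 cells/well, titrated up to 22.9 uM final.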

[9] = target: Guanine nucleotide-binding protein G(i) subunit alpha-1 (Homo sapiens) (UniProt P63096); assay: qHTS Assay for Inhibitors of RGS12 GoLoco Motif Activity (Green Fluorophore) (AID 879);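 note: 0% = labeled peptide with Gαi1 and full inhibition = labeled peptide alone without protein; negative values mean loss of peptide binding seen as reduced polarization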
In short: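 Fluorescence polarization assay: 50 nM Gαi1 with 10 nM FITC-labeled RGS12 GoLoco peptide in 10 mM Tris pH 7.5, 150 mM NaCl, 0.1 mM GDP, 0.05% NP40, 10 min at room temperature with compound.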

[10] = target: Cytochrome P450 2C9 (Homo sapiens) (UniProt P11712); assay: qHTS Assay for Inhibitors and Substrates of Cytochrome P450 2C9 (AID 883); note: % is set by controls: 0 for no effect and ±100 for the full control effect; nearly all actives have a fitted effect of over 60% in size
In short: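 Human CYP2C9 (10nM) hydroxylated Luciferin-H (100uM, at its KM) to luciferin in 25mM KPO4. Compound was preincubated 10 min at 37C, then NADPH regeneration started a 60 min reaction at 37C. Luminescence was read after detection reagent, normalized to 57uM sulphaphenazole.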

[11] = target: Cytochrome P450 3A4 (Homo sapiens) (UniProt P08684); assay: qHTS Assay for Inhibitors and Substrates of Cytochrome P450 3A4 (AID 884); note: % is set by controls: 0 for no effect and ±100 for the full control effect; nearly all actives have a fitted effect of over 50% in size
In short: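 20 nM human CYP3A4 with 25 uM Luciferin-PPXE (at KM) in 200 mM KPO4, preincubated 10 min with compound; NADPH regeneration started a 60 min RT reaction. Luciferin detected by luminescence, normalized to 57 uM ketoconazole as full inhibition.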

[12] = qHTS Assay for Identification of Small Molecule Agonists for Thrombopoietin (TPO) Signaling Pathway (AID 917); note: % is set by controls: 0 for no effect and ±100 for the full control effect
In short: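 IL-3-dependent murine pro-B Ba/F3 cells, stably transfected with human TPO receptor and GpIIb-promoter luciferase, are incubated 24 hrs at 37 C with test compound and 26 pM TPO; luciferase signal is read after 10 min at room temperature.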

[13] = target: Muscarinic acetylcholine receptor M1 (Rattus norvegicus) (UniProt P08482); assay: qHTS Assay for Antagonists of Acetylcholine Muscarinic M1 Receptor: Kinetic Measurement of Intracellular Calcium Response (AID 943);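 note: Fluo-4 calcium signal as peak divided by basal fluorescence over 4 min; nearly all actives have a fitted effect of over 75% in size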
In short: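 Rat M1-CHO cells, 2000/well, overnight → Fluo-4 no-wash dye with probenecid, 1 h 37C → compound 10 min, room temp → basal read 6 s → carbachol EC80 (100 nM) → 4 min kinetic read; peak/basal.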

[14] = target: Muscarinic acetylcholine receptor M1 (Rattus norvegicus) (UniProt P08482); assay: qHTS Assay for Antagonists of Acetylcholine Muscarinic M1 Receptor: Measurement of IP-One Response (AID 944); note: nearly all actives have a fitted effect of over 75% in size
In short: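 M1-CHO (rat), 2000 cells/well, overnight recovery; cpd 10 min; carbachol EC80 (200 nM), 30 min, HEPES buffer + 50 mM LiCl pH 7.4; IP-One HTRF, Ex 337, Em 620/665 nm.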

[15] = target: Pyruvate kinase (Leishmania mexicana) (UniProt Q27686); assay: qHTS Validation Assay for Inhibitors of Leishmania Mexicana Pyruvate Kinase (AID 945);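 note: 0% = DMSO only neutral control wells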
In short: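 Luminescent ATP detection (PKLight) after a 1 h room-temperature reaction of 0.2 nM LmPYK E451W mutant with 0.5 mM PEP and 0.1 mM ADP at pH 7.2. Activity is normalized to DMSO-only control wells.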

[16] = target: Pyruvate kinase PKM (Homo sapiens) (UniProt P14618); assay: qHTS Assay for Activators of Human Muscle Pyruvate Kinase (AID 954; active = well fitted curve in the direction sought with a large enough effect, not every such curve was filed as active;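 note: 0% = uninhibited enzyme and -100% = no enzyme or full thiadiazolimine inhibition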)
In short: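 Reaction: 0.1 nM purified PKM2 with 0.5 mM phosphoenolpyruvate and 0.1 mM ADP, room temperature, 1 h. Readout: luciferase-based ATP luminescence after stop reagent. Activators judged against a 0.3 nM enzyme column.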

[17] = target: alpha-glucosidase (Oryza sativa, rice) (UniProt Q653V4); assay: Counterscreen for Glucocerebrosidase Inhibitors: qHTS Assay for Rice alpha-Glucosidase at pH 5.0 (AID 997);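 note: 0% = full activity with enzyme and -100% = basal without enzyme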
In short: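 Rice alpha-glucosidase (4 nM final) with 400 uM 4-methylumbelliferyl-alpha-D-glucopyranoside in citrate buffer pH 5.0, 20 min at room temperature, stopped at pH 10; fluorescence 365/440 nm, compounds 0.7 nM–77 uM, AC50 from Hill fits.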

[18] = qHTS Assay for Lipid Storage Modulators (AID 1519; calls by dose curve); details: Drosophila S3 cells, BODIPY lipid droplet/cell ratio, laser cytometry, cells loaded with oleic acid; for activity change, negative = inhibition: at 57.5 µM (top of the series)
In short: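 Cells seeded at 5,000 per well were treated with compounds over a concentration series and loaded with oleic acid (400 uM, as added). Lipid droplet fluorescence (488 nm excitation, 500-530 nm channel) was read by laser-scanning cytometry and normalized to 20 uM Triacsin C.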

[19] = target: Ubiquitin carboxyl-terminal hydrolase 1 (Homo sapiens) (UniProt O94782); assay: Inhibitors of USP1/UAF1: Pilot qHTS (AID 504865);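 note: rhodamine fluorescence freed from ubiquitin-rhodamine substrate followed over time; top concentration of the series differs between compounds; % is set by controls: 0 for no effect and ±100 for the full control effect; nearly all actives have a fitted effect of over 35% in size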
In short: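 Enzyme-free wells gave the negative control, while test wells held 1nM USP1/UAF1 preincubated with compound for 15 min at room temperature. Ub-Rho at 150nM final started the reaction, and fluorescence at 480/540 nm was recorded kinetically.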

[20] = target: DNA dC->dU-editing enzyme APOBEC-3G (Homo sapiens) (UniProt Q9HC16); assay: qHTS for inhibitors of Vif-A3G interactions: Validation (AID 588379); note: 0% is about no effect
In short: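 HeLa cells stably expressing Vif and A3G-eYFP, 700 cells/well, incubated overnight at 37 deg C, then exposed to compound overnight at 37 deg C. Inhibition of Vif-mediated degradation read as increased yellow fluorescence (Ex 488/Em 500-530) by laser-scanning cytometry.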

[21] = target: Glutathione peroxidase 1 (Homo sapiens) (UniProt P07203); assay: Primary qHTS Assay for Inhibitors of Recombinant Selenoprotein Glutathione Peroxidase 1 (GPX1) (AID 1845191); note: % is set by controls: 0 for no effect and ±100 for the full control effect; nearly all actives have a fitted effect of over 65% in size
In short: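 Recombinant GPX1 (10 nM final) was preincubated with compound for 30 min at room temperature, then reacted with 1 mM GSH, 0.5 mM CHP, 0.5 mM NADPH and 100 nM glutathione reductase; NADPH fluorescence (340/450 nm) was read at 0 and 15 min.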

[22] = target: Phospholipid hydroperoxide glutathione peroxidase GPX4 (Homo sapiens) (UniProt P36969); assay: Primary qHTS Assay for Inhibitors of Recombinant Selenoprotein Glutathione Peroxidase 4 (GPX4) (AID 1845192); details: outcome: dose series up to 50 µM unless noted; note: nearly all actives have a fitted effect of over 65% in size
In short: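 GR-coupled readout: 100 nM GR, 1 mM GSH, 0.5 mM NADPH; NADPH fluorescence (ex 340/em 450 nm) read at t=0 and after 15 min RT. GPX4 200 nM, preincubated 30 min with compound; substrate 0.5 mM CHP.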

[23] = measured here: cell count channel max response
[24] = measured here: lipid channel max response

Sequence of Glucocorticoid receptor (Homo sapiens) (P04150 whole entry, looked up): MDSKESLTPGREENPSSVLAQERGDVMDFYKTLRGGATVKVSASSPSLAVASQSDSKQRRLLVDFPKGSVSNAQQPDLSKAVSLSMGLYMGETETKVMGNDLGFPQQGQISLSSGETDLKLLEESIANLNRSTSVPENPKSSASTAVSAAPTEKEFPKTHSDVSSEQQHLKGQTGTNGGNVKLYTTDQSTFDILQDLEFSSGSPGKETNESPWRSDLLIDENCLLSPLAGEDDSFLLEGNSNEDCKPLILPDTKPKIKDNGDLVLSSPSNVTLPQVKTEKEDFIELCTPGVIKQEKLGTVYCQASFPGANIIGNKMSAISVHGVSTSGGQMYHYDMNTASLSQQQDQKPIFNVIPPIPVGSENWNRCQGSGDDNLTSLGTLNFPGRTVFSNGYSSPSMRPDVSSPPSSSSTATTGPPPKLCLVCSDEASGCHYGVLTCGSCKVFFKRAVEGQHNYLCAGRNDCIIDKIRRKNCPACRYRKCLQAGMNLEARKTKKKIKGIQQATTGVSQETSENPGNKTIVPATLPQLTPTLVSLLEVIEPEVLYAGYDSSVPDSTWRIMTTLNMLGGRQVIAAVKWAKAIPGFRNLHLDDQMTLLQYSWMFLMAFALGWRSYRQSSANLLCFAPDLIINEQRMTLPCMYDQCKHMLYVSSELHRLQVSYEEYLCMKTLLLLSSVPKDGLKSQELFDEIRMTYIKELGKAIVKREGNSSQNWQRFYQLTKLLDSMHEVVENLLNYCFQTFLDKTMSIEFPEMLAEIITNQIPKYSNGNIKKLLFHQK
Sequence of Muscarinic acetylcholine receptor M1 (Rattus norvegicus) (P08482 whole entry, looked up): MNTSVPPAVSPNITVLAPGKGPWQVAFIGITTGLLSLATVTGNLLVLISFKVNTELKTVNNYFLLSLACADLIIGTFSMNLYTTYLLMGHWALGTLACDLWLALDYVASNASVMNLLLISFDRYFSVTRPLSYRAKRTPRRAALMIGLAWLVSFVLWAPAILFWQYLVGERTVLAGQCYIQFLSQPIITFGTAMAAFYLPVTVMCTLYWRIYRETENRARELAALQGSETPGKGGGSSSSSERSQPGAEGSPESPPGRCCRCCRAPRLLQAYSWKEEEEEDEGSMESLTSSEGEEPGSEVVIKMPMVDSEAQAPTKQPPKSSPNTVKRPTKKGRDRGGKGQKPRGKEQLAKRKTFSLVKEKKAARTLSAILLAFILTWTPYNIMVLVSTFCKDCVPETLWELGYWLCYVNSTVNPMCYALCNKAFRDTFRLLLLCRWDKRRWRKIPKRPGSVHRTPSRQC
Sequence of Cytochrome P450 3A4 (Homo sapiens) (P08684 whole entry, looked up): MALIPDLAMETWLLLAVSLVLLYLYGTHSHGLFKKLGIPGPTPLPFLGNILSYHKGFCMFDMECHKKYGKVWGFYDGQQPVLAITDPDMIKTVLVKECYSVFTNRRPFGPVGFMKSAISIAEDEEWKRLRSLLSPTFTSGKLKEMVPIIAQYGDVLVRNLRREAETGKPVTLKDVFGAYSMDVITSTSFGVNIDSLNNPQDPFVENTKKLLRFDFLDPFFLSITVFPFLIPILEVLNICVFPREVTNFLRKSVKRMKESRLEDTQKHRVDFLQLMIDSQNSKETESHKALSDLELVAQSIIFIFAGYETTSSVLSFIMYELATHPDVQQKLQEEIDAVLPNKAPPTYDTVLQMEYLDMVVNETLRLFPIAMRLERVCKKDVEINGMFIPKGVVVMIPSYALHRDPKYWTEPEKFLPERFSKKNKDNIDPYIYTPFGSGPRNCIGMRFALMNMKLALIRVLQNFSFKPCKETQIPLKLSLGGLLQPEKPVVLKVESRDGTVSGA
Sequence of DNA dC->dU-editing enzyme APOBEC-3G (Homo sapiens) (Q9HC16 whole entry, looked up): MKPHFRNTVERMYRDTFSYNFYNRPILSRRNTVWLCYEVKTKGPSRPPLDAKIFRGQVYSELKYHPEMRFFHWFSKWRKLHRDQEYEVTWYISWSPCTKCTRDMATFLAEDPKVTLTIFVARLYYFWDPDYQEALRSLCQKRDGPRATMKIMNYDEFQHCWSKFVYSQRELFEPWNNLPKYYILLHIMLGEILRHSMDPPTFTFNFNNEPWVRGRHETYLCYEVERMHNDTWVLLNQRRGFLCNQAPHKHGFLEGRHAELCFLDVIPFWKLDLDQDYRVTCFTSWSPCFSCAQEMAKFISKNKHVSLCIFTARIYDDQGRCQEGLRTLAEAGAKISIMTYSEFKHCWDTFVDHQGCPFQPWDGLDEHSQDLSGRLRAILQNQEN
Sequence of Ubiquitin carboxyl-terminal hydrolase 1 (Homo sapiens) (O94782 whole entry, looked up): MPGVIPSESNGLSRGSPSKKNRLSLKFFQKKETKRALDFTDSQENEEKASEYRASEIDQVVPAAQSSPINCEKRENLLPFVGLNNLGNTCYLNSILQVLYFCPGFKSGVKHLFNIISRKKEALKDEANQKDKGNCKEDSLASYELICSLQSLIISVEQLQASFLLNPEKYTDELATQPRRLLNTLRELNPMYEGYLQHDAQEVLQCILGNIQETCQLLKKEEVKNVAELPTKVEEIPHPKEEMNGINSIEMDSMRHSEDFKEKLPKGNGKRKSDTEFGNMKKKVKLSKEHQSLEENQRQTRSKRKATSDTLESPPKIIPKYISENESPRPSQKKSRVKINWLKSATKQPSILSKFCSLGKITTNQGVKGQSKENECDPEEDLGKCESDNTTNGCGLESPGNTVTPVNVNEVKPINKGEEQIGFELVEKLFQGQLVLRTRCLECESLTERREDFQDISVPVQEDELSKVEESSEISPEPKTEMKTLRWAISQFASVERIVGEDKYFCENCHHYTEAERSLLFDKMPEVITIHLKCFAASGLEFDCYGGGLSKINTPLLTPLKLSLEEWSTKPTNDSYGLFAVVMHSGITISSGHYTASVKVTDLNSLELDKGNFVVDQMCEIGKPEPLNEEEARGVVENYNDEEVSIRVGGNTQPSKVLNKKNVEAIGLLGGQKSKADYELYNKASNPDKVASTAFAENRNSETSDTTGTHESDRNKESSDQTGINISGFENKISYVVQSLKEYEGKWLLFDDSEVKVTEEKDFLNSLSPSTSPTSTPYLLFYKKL
Sequence of Glutathione peroxidase 1 (Homo sapiens) (P07203 whole entry, looked up): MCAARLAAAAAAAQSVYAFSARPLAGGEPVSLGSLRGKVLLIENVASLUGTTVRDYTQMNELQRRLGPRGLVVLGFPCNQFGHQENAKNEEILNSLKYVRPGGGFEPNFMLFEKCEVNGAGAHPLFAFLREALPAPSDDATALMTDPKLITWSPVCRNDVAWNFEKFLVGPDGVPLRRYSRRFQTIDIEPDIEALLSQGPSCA
Sequence of Guanine nucleotide-binding protein G(i) subunit alpha-1 (Homo sapiens) (P63096 whole entry, looked up): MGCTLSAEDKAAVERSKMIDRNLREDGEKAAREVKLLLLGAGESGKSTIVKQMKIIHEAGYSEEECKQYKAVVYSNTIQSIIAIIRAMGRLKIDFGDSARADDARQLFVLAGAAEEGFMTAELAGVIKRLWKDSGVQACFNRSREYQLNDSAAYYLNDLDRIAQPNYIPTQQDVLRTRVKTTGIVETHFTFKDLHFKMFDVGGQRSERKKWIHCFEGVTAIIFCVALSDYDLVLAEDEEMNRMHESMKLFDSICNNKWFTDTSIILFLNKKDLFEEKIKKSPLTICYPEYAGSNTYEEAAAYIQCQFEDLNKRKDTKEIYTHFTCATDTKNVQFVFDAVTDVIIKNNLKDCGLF
Sequence of Pyruvate kinase PKM (Homo sapiens) (P14618 whole entry, looked up): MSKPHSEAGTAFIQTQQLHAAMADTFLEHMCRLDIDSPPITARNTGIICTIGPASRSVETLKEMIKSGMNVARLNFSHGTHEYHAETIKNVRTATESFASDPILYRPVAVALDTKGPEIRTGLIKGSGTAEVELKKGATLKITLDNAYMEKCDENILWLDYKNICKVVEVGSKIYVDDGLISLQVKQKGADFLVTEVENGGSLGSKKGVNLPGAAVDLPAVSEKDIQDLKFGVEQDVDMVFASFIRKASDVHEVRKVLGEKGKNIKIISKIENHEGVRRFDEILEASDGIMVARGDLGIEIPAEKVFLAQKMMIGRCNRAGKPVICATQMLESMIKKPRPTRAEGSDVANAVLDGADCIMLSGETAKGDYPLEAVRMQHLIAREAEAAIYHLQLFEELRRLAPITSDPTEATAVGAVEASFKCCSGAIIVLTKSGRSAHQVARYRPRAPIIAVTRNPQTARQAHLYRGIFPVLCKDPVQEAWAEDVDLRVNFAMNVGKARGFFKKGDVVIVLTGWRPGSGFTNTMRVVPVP
Sequence of Cytochrome P450 2C9 (Homo sapiens) (P11712 whole entry, looked up): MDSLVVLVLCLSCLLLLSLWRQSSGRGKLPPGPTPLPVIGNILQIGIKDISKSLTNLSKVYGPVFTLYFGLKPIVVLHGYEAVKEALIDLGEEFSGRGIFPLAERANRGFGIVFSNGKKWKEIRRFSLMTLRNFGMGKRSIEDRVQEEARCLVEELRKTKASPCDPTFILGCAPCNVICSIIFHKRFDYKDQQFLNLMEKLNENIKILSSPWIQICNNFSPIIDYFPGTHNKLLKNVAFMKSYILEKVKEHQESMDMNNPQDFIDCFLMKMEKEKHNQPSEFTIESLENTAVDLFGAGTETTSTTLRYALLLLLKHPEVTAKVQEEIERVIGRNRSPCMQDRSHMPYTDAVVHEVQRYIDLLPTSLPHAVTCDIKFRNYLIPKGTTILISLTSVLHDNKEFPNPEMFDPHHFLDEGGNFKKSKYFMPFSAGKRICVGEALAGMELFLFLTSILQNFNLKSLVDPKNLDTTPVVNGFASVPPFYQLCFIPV
Sequence of Phospholipid hydroperoxide glutathione peroxidase GPX4 (Homo sapiens) (P36969 whole entry, looked up): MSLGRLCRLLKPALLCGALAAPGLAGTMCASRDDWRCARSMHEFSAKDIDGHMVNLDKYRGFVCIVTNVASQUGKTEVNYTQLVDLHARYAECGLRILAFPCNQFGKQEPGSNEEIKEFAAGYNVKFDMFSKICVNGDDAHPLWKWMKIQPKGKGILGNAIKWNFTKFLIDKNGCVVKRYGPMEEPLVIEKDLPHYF

CC1=C(C(=O)OC(C)C)[C@@H](c2cccc3nonc23)C([N+](=O)[O-])=C(C)N1
inactive: Potency [1] | Potency [2]

CC(=O)OCOC(=O)CN(CC(=O)OCOC(C)=O)c1ccccc1OCCOc1ccccc1N(CC(=O)OCOC(C)=O)CC(=O)OCOC(C)=O
inactive: Potency [1] | Potency [2]

CC(N)=NCCCC[C@H](N)C(=O)O
inactive: activity change, negative = inhibition [3] -1.14% | activity change, negative = inhibition [4] -3.86% | activity, negative = inhibition [5] -14% | Potency [6] > 46 µM | Potency [7] | Potency [8] | outcome [9] | Potency [10] | Potency [11] | Potency [12] | Potency [13] | Potency [14] | Potency [15] | outcome [16] | outcome [17] | activity change, negative = inhibition [18] -4.89% | Potency [19] | Potency [20] | Potency [1] | Potency [2]
-10.8%: max response [18, 24]
-8.18%: max response [18, 23]

N[C@H](Cc1cnc[nH]1)C(=O)O
-9.8%: max response [18, 23]
-11.7%: max response [18, 24]
inactive: Potency [11] | activity change, negative = inhibition [18] -0.699% | Potency [19] | Potency [20] | Potency [1] | Potency [2] | Potency [21] | Potency [22]
